Structures are written as SMILES. About 760 (16%) of roughly 4,700 compounds were called active.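 Rule for the calls: active = inhibition above a cutoff derived from the DMSO control wells (cut at about 28% in these data); inactive = the rest.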 A selection follows.

For this assay, the target named is Microphthalmia-associated transcription factor (Homo sapiens) (UniProt O75030). The experiment in a line: blockers of human MITF dimerization – biochemical, AlphaScreen, triplicate, confirmation (AID 1259372). The following applies: AlphaScreen MITF homodimerization, biotin/His-MITF beads; at 2.6 µM; active compounds read high.
Sequence of Microphthalmia-associated transcription factor (Homo sapiens) (O75030 whole entry, looked up): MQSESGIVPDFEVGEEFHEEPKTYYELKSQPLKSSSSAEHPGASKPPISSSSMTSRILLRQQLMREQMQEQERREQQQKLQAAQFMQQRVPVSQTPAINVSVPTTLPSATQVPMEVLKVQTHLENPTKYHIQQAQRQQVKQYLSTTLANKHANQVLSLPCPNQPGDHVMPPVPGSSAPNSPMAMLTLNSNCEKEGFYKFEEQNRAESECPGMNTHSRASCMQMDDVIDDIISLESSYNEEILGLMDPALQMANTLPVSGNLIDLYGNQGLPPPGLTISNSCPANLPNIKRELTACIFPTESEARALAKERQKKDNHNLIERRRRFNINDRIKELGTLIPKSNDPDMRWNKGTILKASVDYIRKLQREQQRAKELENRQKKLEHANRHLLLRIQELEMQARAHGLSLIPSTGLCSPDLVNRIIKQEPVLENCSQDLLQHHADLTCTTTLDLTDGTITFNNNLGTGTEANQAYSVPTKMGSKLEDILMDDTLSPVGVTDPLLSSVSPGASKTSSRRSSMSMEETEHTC
Take `COc1ccc(NC(=O)c2cc3n(n2)C(C(F)(F)F)CC(c2ccc(OC)c(OC)c2)N3)cc1OC` (stereo unspecified): the inhibition (usually the drop in the measured response relative to a control, in per cent) was -8.79% (inactive).

With `COc1ccc(Cn2nnc(C(=O)Nc3cccc(Cl)c3)c2N)cc1`, the inhibition was 8.84% (inactive).

With `CCOc1ccccc1N1CCN(Cc2cc(OC)c(O)c([N+](=O)[O-])c2)CC1`, the inhibition was 32.4% (active). `COc1ccc(CN2CCN(Cc3ccccc3OC)CC2)cc1Br`: the inhibition was 5.52% (inactive). With `COc1ccc2c(c1)CC(c1nc(Nc3ccc4cnccc4c3)c3ccccc3n1)CO2` (stereo unspecified) the figure was 58.2% (active); with `COc1ccc(C(=O)N2CCN(Cc3ccccc3C(F)(F)F)CC2)cc1OC`, 3.61% (inactive); with `CCC(C)NCCOCCOc1cc(C)cc(C)c1C` (stereo unspecified), -6.95% (inactive). With `Cc1nc(NC(=O)c2cc(Br)ccc2Cl)sc1C` the figure was 11% (inactive); with `O=C(NN1C(=O)c2ccccc2C1=O)c1cccc(F)c1`, -16% (inactive); with `Cn1c(=O)oc2cc(S(=O)(=O)N3CCC(C(=O)NC(C)(C)C)CC3)ccc21`, -16.9% (inactive). On to `COc1cc(CN(CCN(C)C)Cc2ccccc2)cc(OC)c1`, for which the inhibition is 15.3% (inactive). In the case of `Cc1cc(NC(=O)CNCCCN(C)C)no1`, the inhibition was 2.39% (inactive).

With `Cc1ccc(C)n1C(Cc1ccccc1)C(=O)O` (stereo unspecified), the inhibition is 17% (inactive). `Fc1cccc(CN2CCN(C3CCC(c4ccccc4)CC3)CC2)c1` (stereo unspecified): the inhibition was 11.2% (inactive).

With `Nc1ccc(S(=O)(=O)O)c2cc(S(=O)(=O)O)cc(O)c12`, the inhibition is 42.7% (active). For the compound `CCN(C(=O)Cc1nc(N)n[nH]1)C1(C(=O)Nc2ccccc2)CCCCC1`, the inhibition was 105% (active). With `CC(=O)N1CCN(C(=O)c2ccc(N3CC4CC(C3)c3cccc(=O)n3C4)c(NC(=O)c3cccnc3)c2)CC1` (stereo unspecified) the figure was -11.6% (inactive); with `COc1ccc(NC(=O)CN2CCN(C)CC2)c(OC)c1`, 13% (inactive); with `CC(=O)NS(=O)(=O)c1ccc(-c2ccc(C=C(C#N)C#N)o2)cc1`, -19.5% (inactive). Regarding `CN(CCC(=O)O)Cc1cccc(Cl)c1`, the inhibition is -8.04% (inactive). Consider `Fc1ccc(CN2CCN(C3CCCC3)CC2)cc1`, for which the inhibition is 5.12% (inactive). Consider `C=CCNC(=O)c1sc(=S)n(CC)c1N`, for which the inhibition was 0.63% (inactive). As for `Cc1cccc(NC(=O)CNCCN2CCCCC2)c1C`, the inhibition was 7.31% (inactive). For `COc1cc(CN2CCN(Cc3cccnc3)CC2)cc(OC)c1OC`, the inhibition is 6.15% (inactive).

For the compound `c1ccc(-c2ccccc2OCCNCCN2CCOCC2)cc1`, the inhibition was 16.9% (inactive). `CC1CCCC(N2CCN(Cc3ccccc3Cl)CC2)C1` (stereo unspecified): the inhibition is -6.77% (inactive). `COC(=O)C1(C)NC(c2ccc(C)cc2)C2C(=O)N(c3ccc(F)cc3)C(=O)C21` (stereo unspecified): the inhibition was 11.8% (inactive). With `Cc1ccc(NC(=O)COC(=O)CCC(=O)Nc2sc3c(c2C(N)=O)CCC3)cc1F`, the inhibition is 87.4% (active). Consider `CN(C)CC(C)(C)CNCc1nnc(-c2ccccc2)o1`, for which the inhibition was -4.13% (inactive).

`CCN1CCN(CCOc2ccc(-c3ccccc3)cc2)CC1`: the inhibition was 9.66% (inactive).

For `O=C(OCCN1CCOCC1)c1c(Cl)nc2sccn12`, the inhibition was 9.99% (inactive).

Turning to `COc1ccc(CN2CCN(Cc3cccc(Br)c3)CC2)c(OC)c1`, the inhibition is 8.87% (inactive). As to `CC(C)(C)NCCOCCOc1ccc(Cl)c(Cl)c1`, the inhibition was 4.77% (inactive).

Consider `CC1CCN(S(=O)(=O)c2ccc(Cl)c(C(=O)Nc3ccccc3[N+](=O)[O-])c2)CC1`, for which the inhibition is 16.1% (inactive). As for `Cc1ccc(CN2CCN(Cc3ccncc3)CC2)cc1`, the inhibition is 15.2% (inactive). In the case of `CCCCCCOC(=O)c1cc(C(=O)OCCCCCC)c(C)nc1C`, the inhibition was -4.67% (inactive). As to `c1cncc(CCNc2ccc3ncc(-c4cc5ccccc5o4)n3n2)c1`, the inhibition is 2.68% (inactive). With `CCOc1ccc(CN2CCN(C(=O)c3cccc(Cl)c3)CC2)cc1` the figure was -0.91% (inactive). With `O=[N+]([O-])c1ccccc1S(=O)(=O)N1CCN(C2Cc3ccccc3C2)CC1` the figure was 4.35% (inactive); with `COc1cccc(C(=O)N2CCN(Cc3cc(OC)c(OC)cc3OC)CC2)c1`, 0.86% (inactive); with `CN1CCC(N2CCN(c3ccccc3Cl)CC2)CC1`, 10.4% (inactive). With `CC1(C)CC(=O)C2=C(C1)Nc1ccccc1N(C(=O)Cc1ccccc1)C2c1ccc(-c2ccc([N+](=O)[O-])cc2)o1` (stereo unspecified) the figure was 12.3% (inactive); with `C1=CC2CC1CC2CN1CCN(Cc2c[nH]c3ccccc23)CC1` (stereo unspecified), -0.81% (inactive).

As for `COc1cc2nc(-c3cccc(C(C)=O)c3)nc(N)c2cc1OC`, the inhibition was -8.94% (inactive). In the case of `C=CCc1cc(C)ccc1OCCCn1ccnc1`, the inhibition was -1.07% (inactive).

Regarding `Cn1c(=NC(=O)COc2ccccc2)sc2cc(S(C)(=O)=O)ccc21`, the inhibition was 4.53% (inactive). For the compound `COc1cccc(-c2ncnn2-c2sc3c(c2C#N)CCCCC3)c1`, the inhibition is -10.4% (inactive). Take `Cc1ccc(NC(=O)CNCCCSc2ccccc2)cc1C`: the inhibition is 14.7% (inactive).

`CCN(CC)CC(=O)Nc1c2c(nc3ccccc13)N(c1cccc(C)c1)CC2`: the inhibition was -3.54% (inactive). Take `O=C1c2ccccc2C(O)N1Cc1ccccc1Cl` (stereo unspecified): the inhibition was -9.08% (inactive). Take `CCN(CC(=O)NCc1ccc(Cl)cc1)Cn1nnc2ccccc21`: the inhibition is 0.75% (inactive). The figure for `COc1cccc(CN2CCN(CCCc3ccccc3)CC2CCO)c1` (stereo unspecified) is -0.58% (inactive); for `Cc1ccc(OCCCCNCCN2CCOCC2)c(Br)c1` it is 5.77% (inactive); for `c1ccc(Oc2cccc(OCCCCn3cncn3)c2)cc1` it is -15.6% (inactive). Consider `COC(=O)CSc1nc(C2CC2)nc2ccccc12`, for which the inhibition was 5.56% (inactive). As to `c1ccc(CCCCNc2nccc(Nc3ccncn3)n2)cc1`, the inhibition was -1.64% (inactive). For `CCN1CCN(CCOCCOc2ccc([N+](=O)[O-])cc2)CC1`, the inhibition is 3.04% (inactive). For `CCN(Cc1ccccc1)Cc1ccc([N+](=O)[O-])cc1`, the inhibition was -4.11% (inactive).

As for `O=c1c2ccccc2ncn1CCCCOc1ccccc1F`, the inhibition was 15.3% (inactive). As for `COc1cccc(/C=C(\C#N)c2nc3ccccc3[nH]2)c1OCc1ccc(Cl)cc1Cl`, the inhibition is 0.99% (inactive). Regarding `C=CCNCCOCCOc1cc(C)ccc1C(C)(C)C`, the inhibition is 7.1% (inactive). In the case of `CC(C)(C)NCC(=O)Nc1c2c(nc3ccccc13)N(Cc1ccccc1)CC2`, the inhibition is 18.3% (inactive).

`Cc1nnc(N2CCC(Cc3ccccc3)CC2)c2ccccc12`: the inhibition is 2.32% (inactive). On to `N#Cc1ccc(OCC(=O)Nc2nc(-c3ccccn3)cs2)cc1`, for which the inhibition was 22.3% (inactive). The figure for `COc1ccc2c(c1)CC(C(=O)Nc1ccc(-c3cn[nH]c3)cc1OCc1ccccc1)CO2` (stereo unspecified) is 56% (active); for `Cc1cc(NC(=O)CSc2ccc(-c3ccccn3)nn2)no1` it is 49% (active).

For the compound `CCc1ccc(NC(=O)CS(=O)CC(=O)NCCCc2ccccc2)cc1` (stereo unspecified), the inhibition is 44.5% (active). For `O=C(c1ccc2c(c1)C(=O)N(Cc1cccnc1)C2=O)c1ccc2c(c1)C(=O)N(Cc1cccnc1)C2=O`, the inhibition is 51.2% (active). For the compound `CC(=O)N1CCN(CC(=O)Nc2ccc(C)c(F)c2)CC1`, the inhibition is -10.5% (inactive).

Turning to `CCN1CCN(CCOCCOc2ccccc2OCc2ccccc2)CC1`, the inhibition was 2.12% (inactive). Take `COc1cc(OC)c(OC)cc1CN1CCN(Cc2ccc(F)cc2)CC1`: the inhibition is -1.09% (inactive).

Turning to `COc1ccc(C(=O)NCCN2CCN(c3nc4c(C)c(C)ccc4s3)CC2)cc1`, the inhibition is -5.73% (inactive). On to `COc1cccc(OC)c1C(=O)N1CCN(Cc2cccnc2)CC1`, for which the inhibition is -5.41% (inactive). For `c1cc2c(cc1CNc1nc(Nc3ccc(N4CCOCC4)cc3)c3ncn(C4CCCCC4)c3n1)OCO2`, the inhibition is 71.3% (active). With `Cc1ccc(C(C)C)c(OCC#CCN2CCNCC2)c1` the figure was 7.61% (inactive); with `O=C(CNCc1ccc(F)cc1)Nc1ccc(N2CCCC2)cc1`, 17.1% (inactive); with `Cc1nc(NC2CC2)cc(-c2ccc(F)cc2)n1`, 12% (inactive). In the case of `CCc1cccc(OCCOCCn2ccnc2)c1`, the inhibition was 0.99% (inactive). Consider `COc1ccc(CN2CCC(C(=O)N3CCN(Cc4ccccc4)CC3)CC2)cc1`, for which the inhibition was 13.8% (inactive). With `CCNc1nc(NCC)nc(C(=O)O)n1` the figure was 54.9% (active). For `CSc1nnc(SCc2nc3sc(C(=O)O)c(C)c3c(=O)[nH]2)s1`, the inhibition was 14.3% (inactive). `COc1cccc(OC)c1C(=O)N1CCN(Cc2ccccc2F)CC1`: the inhibition is 6.68% (inactive).

Regarding `COc1ccc(CN2CCCC(C(=O)N3CCCCC3)C2)cc1` (stereo unspecified), the inhibition was -32.4% (inactive). `CC(C)(C)n1nnnc1C(c1ccc2ncccc2c1)N1CCSCC1` (stereo unspecified): the inhibition was 20.3% (inactive).

As to `Cc1ccccc1NC(=O)NCCOc1cc(N2CCCC2)ncn1`, the inhibition is 6.75% (inactive).

On to `CN1CCN(CCC(=O)N/N=C/c2ccsc2)CC1`, for which the inhibition is -0.75% (inactive). Regarding `CSc1ccc(CN2CCN(S(=O)(=O)c3ccc([N+](=O)[O-])cc3)CC2)cc1`, the inhibition was 19.9% (inactive). Regarding `COc1ccc(C2C(C(C)=O)=C(C)N=C3SCC(=O)N32)c(OC)c1` (stereo unspecified), the inhibition was -3.48% (inactive). Regarding `COc1ccc2c(c1)CC(C(=O)Nc1ccc(-c3cn[nH]c3)cc1OCC(N)=O)CO2` (stereo unspecified), the inhibition is 40.3% (active). For `Cn1c(-c2ccc(F)cc2)cnc1NCc1cccnc1`, the inhibition was -19.5% (inactive). Take `COc1ccc(OC)c(CN2CCN(Cc3ccccc3OC)CC2)c1`: the inhibition is 10.6% (inactive).

As for `COc1cc(CN2CCN(Cc3ccccc3Cl)CC2)cc(OC)c1OC`, the inhibition was 9.37% (inactive).

For `COC(=O)c1cccc(NS(=O)(=O)c2ccc3ccccc3c2)c1C`, the inhibition is 1.98% (inactive). As for `C=CCn1c(SCC(=O)Nc2nc3ccccc3s2)nc(O)cc1=O`, the inhibition is -1.3% (inactive).

Regarding `COc1cccc(CN2CCN(C/C=C/c3ccccc3)CC2)c1OC`, the inhibition is 2.33% (inactive).

As to `CN(CCc1ccccn1)CC(=O)N1CCc2ccccc21`, the inhibition was 12.3% (inactive). As to `CCC(C)c1ccccc1NC(=O)CN(C)CC(=O)Nc1ccccc1SC` (stereo unspecified), the inhibition was -6.92% (inactive). Regarding `Cc1n[nH]c(=O)nc1N/N=C/c1cccs1`, the inhibition was 35.1% (active). With `COc1cccc(CN2CCC(C(=O)NCCc3ccccc3)CC2)c1` the figure was 8.72% (inactive); with `CCN1CCN(CCCOc2ccc(C(C)=O)cc2OC)CC1`, 1.36% (inactive); with `CC(NCCCN1CCOCC1)C(=O)Nc1ccccc1` (stereo unspecified), 5.64% (inactive).

Values taken from PubChem BioAssay AID1259372 (The Scripps Research Institute Molecular Screening Center, 2018).
